Compound activity: PubChem, National Center for Advancing Translational Sciences (NCATS)
TRPML1 agonist: activates the human TRPML1 channel. Q9GZU1. TRPML1-expressing cells, Ca2+ dye fluorescence, FDSS. activation, % (no concentration beside the values). 410,000 tested, 0.12% active; in the data active means activation above about 50%; inconclusive means mostly about 30% to 49%; further: 0% is about no effect
Target sequence (Q9GZU1 whole entry, looked up): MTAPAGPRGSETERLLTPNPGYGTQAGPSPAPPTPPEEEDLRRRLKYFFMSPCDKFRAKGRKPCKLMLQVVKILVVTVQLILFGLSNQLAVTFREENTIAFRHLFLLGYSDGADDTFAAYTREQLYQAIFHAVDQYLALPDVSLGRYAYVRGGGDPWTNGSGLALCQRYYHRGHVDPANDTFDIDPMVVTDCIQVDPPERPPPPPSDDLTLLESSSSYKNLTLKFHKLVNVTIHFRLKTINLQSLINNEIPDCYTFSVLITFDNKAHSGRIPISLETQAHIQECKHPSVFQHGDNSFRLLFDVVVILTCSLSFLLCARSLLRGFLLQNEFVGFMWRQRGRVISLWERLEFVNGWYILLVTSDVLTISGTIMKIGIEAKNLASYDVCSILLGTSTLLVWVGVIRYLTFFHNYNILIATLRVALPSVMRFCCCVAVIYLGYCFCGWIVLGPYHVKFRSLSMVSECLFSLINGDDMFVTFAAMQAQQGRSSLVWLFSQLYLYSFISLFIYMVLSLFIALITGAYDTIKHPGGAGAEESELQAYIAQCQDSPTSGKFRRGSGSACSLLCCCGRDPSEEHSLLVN
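Tet-induced TRPML1-DL cells, 1,500 per well, cultured overnight, were loaded with a no-wash Ca2+ dye for 45–90 min. Calcium fluorescence was recorded on the FDSS for 110 s after compound addition, before the EC80 agonist (4 uM 54-4) was added.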
TRPV1 PAM: enhances activation of the human vanilloid receptor TRPV1. TRPV1-expressing cells, Fluo-8 calcium influx, capsaicin EC20 potentiation. potentiation, % at 8.33 µM. 320,000 tested, 0.02% active; in the data active means potentiation above about 80%; inconclusive means between about 30% and that limit; further: 0% is about no effect
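Cells expressing TRPV1 were dye-loaded with Fluo-8 and read kinetically: 10 s baseline, 3 min after compound (agonist portion), then 2 min after EC20 capsaicin (allosteric enhancer portion). Calcium-bound dye fluorescence at 480/520 nm.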
LDHA block: blocks human lactate dehydrogenase A | activity change, % (values are at about 110 or 230 µM) | 480,000 tested, 0.15% active | AID 1347041 | purified LDHA, NADH/diaphorase-resazurin fluorescence; active compounds read low; in the data active means activity change below about -30%; inconclusive means mostly about -25% to -30%;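 further: plate controls were DMSO wells for no effect and wells without enzyme for full effect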
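Human LDH5 at 2 nM final in Tris HCl pH 7.4 with 0.06 mM NADH and 0.2 mM pyruvate, reacted 5 minutes at room temperature. Remaining NADH coupled via diaphorase/resazurin; resorufin fluorescence read at 0 and 20 minutes, normalized to enzyme-free and DMSO wells.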
TRPV1 ag: agonists of human vanilloid receptor 1 (TRPV1); TRPV1-expressing cells, Fluo-8 calcium influx, agonist mode; Q8NER1; 320,000 tested, 0.19% active; activation, % at 8.33 µM; in the data active means activation above about 80%; inconclusive means between about 30% and that limit; further: 0% is about no effect
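TRPV1-expressing cells were cultured overnight at 35.5C and loaded with Fluo-8 calcium dye for 40 to 90 min at room temperature. After a 10 s baseline, compound was added and calcium influx was read kinetically for 3 min (ex 480/em 520 nm).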
TRPML1 inh: human mucolipin-1 channel inhibition. TRPML1-inducible cells, Ca2+ dye fluorescence, FDSS; active compounds read low; inhibition of EC80 agonist-evoked calcium signal. Q9GZU1. activity change, negative = inhibition, % (test concentration not listed). 390,000 tested, 0.02% active; in the data active means activity change below about -50%; inconclusive means between about -30% and that limit;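 further: stimulus is agonist 54-4 at its EC80 concentration; on the % scale 0 is the no-effect control and ±100 the full control effect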
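Tet-induced TRPML1-DL cells loaded with Ca8 no-wash calcium dye were read kinetically on FDSS. Compound addition was followed by EC80 agonist 54-4 (4 uM final); inhibition was read over 110 s.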
The depositor's hits bear a star; ? = inconclusive; . = not tested or not shown. Only some compounds are listed: those with a hit (about 0.41% of all), similar ones and a draw of the others.

SMILES	TRPML1 agonist	TRPV1 PAM	LDHA block	TRPV1 ag	TRPML1 inh
CCOC(=O)c1ccc(NC(=O)NCc2ccccc2OC)cc1	0	16	-1	84*	3
Cn1nccc1C(=O)NC1CCCc2c1cnn2-c1ccc(C(C)(C)C)cc1 (stereo not drawn)	0	4	1	81*	34
CSC1=NSC2=NC(=O)/C(=C/c3coc4ccc(O)cc4c3=O)C(=N)N12	67*	8	6	22	4
Cn1c(=O)c(NC2CCCCC2)c2c3c(cccc31)C(=O)c1ccccc1-2	100*	15	-1	89*	?
Cc1nc(N2CCN(c3ccccn3)CC2)c2c(C)c(C(=O)Nc3ccc(Br)cc3C)sc2n1	55*	11	-1	-2	1
CC(C)(C)c1ccc(-c2nnc(SCC(=O)N3CCOCC3)n2C2CCCCC2)cc1	.	.	-10	.	.
O=C1c2cccc3c(N4CCCCC4)ccc(c23)C(=O)N1c1ccccc1O	58*	0	1	?	-9
Cc1nc(N2CCN(CCO)CC2)c(C#N)c2c1CCCC2	.	.	14	.	.
CC(C)(C)c1ccc2cc(C(=O)NC3CC3)[nH]c2c1	.	.	3	.	.
CN(C)c1ccc(/C=C/c2ncnc3ccccc23)cc1	82*	.	2	.	.
COc1cc(CNC(=O)CCCC/C=C/C(C)C)ccc1O	1	-2	4	103*	-21
CC(NC(=O)CSc1ccc2ccccc2n1)C1CC1 (stereo not drawn)	.	.	5	.	.
COc1cc(/C=N/N2C(=O)CSC2=S)ccc1O	2	3	10	-1	-15
CCN(CC)c1ccc(C(=O)NNC(=O)CCl)cc1	0	123*	-12	-9	27
CCCCNC(=S)N1CCN(C(c2ccccc2)c2ccccc2)CC1	1	7	-10	81*	22
COC(=O)Cn1c(Br)nc2c1c(=O)n(C)c(=O)n2C	.	.	-35*	.	.
CC(C)(C)c1cc(CCC(=O)NCc2ccncc2)cc(C(C)(C)C)c1O	0	-12	1	91*	-4
CCCCCCCCCCCCCCCC[n+]1ccc(/C=C/c2c(C)[nH]c3ccccc23)cc1	5	.	.	.	.
Cc1cccc2c(C(=O)O)cc(-c3ccco3)nc12	.	.	6	.	.
CSc1nnc2c3c4c(sc3nc(-n3nc(C)cc3C)n12)COC(C)(C)C4	0	5	-4	80*	10
Cc1[nH]c2ccccc2c1C(=O)C(=O)NC1CC(=O)N(c2ccccc2)C1 (stereo not drawn)	-1	.	11	.	-2
Cc1ccc(C(=O)Nc2ccc3c(c2)OCO3)cc1Cl	.	-9	.	?	.
COc1ccc(C(=O)c2sc(Nc3ccc(Cl)cc3)c(C(N)=O)c2N)cc1	.	.	1	.	.
COC(=O)C(C)Oc1ccc2c(-c3ccccc3)cc(=O)oc2c1 (stereo not drawn)	.	.	-32*	.	.
CCN1CCN(c2oc(-c3cccs3)nc2C#N)CC1	.	.	-31*	.	.
SMILES	TRPML1 agonist	TRPV1 PAM	LDHA block	TRPV1 ag	TRPML1 inh
O=C(/C=C/c1c(F)cccc1Cl)Nc1cccnc1	.	-5	-2	?	.
Cc1ccc(S(=O)(=O)Nc2ccccc2N2CCCCC2)cc1	76*	.	-1	.	-3
CSCCC(c1nnnn1-c1c(C)cccc1C)N1CCN(C/C=C/c2ccccc2)CC1 (stereo not drawn)	69*	.	-2	.	.
CCCCc1nn2c(=O)cc(COC(=O)c3cccc(NC(=O)CCc4ccccc4)c3)nc2s1	-1	.	1	.	-14
CCOc1ccccc1C(=O)N(Cc1ccccc1)C1CCS(=O)(=O)C1 (stereo not drawn)	.	.	1	.	.
CCCCNc1c2c3c(cccc3n(C)c1=O)C(=O)c1ccccc1-2	89*	2	4	?	-15
CCn1cc(S(=O)(=O)Nc2ccn(Cc3ccccc3Cl)n2)c(C)n1	.	.	-9	.	.
CC(C)CCN1C(=O)c2cccc3c(N)ccc(c23)C1=O	89*	.	0	.	-12
CC(Sc1ccc(F)c(Cl)c1)C(=O)NC(C)(C)C (stereo not drawn)	.	.	3	.	.
COc1ccc(C(=O)c2c(N)c(-c3nc4ccccc4[nH]3)c3ccccn23)cc1	.	.	6	.	.
Cc1ccc(C(=O)NC2CC2)cc1NC(=O)NC1CCC(C)CC1 (stereo not drawn)	.	.	3	.	.
